Compounds without any hit were thinned out: in the full panel of roughly 83,000, 20% have a hit.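 Cells were grown in 96-well plates and exposed to the test compound at a single concentration for 48 hours; results are reported as percent growth, with values below 10 considered active.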 Active and inactive are the calls of the source.
Legend:
Assay in all cases: NCI-60 one-dose screen, 48 h (100 = growth as untreated, 0 = no growth, -100 = all killed)
Conditions in all cases: 10 µM
[1] = test system: OVCAR-8 ovarian
[2] = test system: OVCAR-5 ovarian
[3] = test system: OVCAR-4 ovarian
[4] = test system: SK-OV-3 ovarian
[5] = test system: IGROV1 ovarian
[6] = test system: OVCAR-3 ovarian
[7] = test system: HS 578T breast
[8] = test system: NCI/ADR-RES ovarian
[9] = test system: T-47D breast
[10] = test system: BT-549 breast
[11] = test system: MDA-MB-435 melanoma
[12] = test system: SW-620 colon
[13] = test system: MCF7 breast
[14] = test system: HCC-2998 colon
[15] = test system: KM12 colon
[16] = test system: HCT-116 colon

Measured: growth

CCn1cc(C(=O)O)c(=O)c2cnc(N3CCCC3)nc21
inactive: [1] 101% | [2] 103% | [3] 105% | [4] 108% | [5] 103% | [6] 119% | [7] 99.9% | [8] 102% | [9] 99.1% | [10] 104% | [11] 94.2% | [12] 106% | [13] 103% | [14] 107% | [15] 108%

N#Cc1cc(-c2cc3ccccc3o2)oc1N
active: [1] 4.89% | [5] 7.67% | [6] -7.74% | [7] -37.9% | [11] 5.63% | [16] 8.05% | [15] 0.443%
inactive: [2] 20.9% | [3] 20.5% | [4] 17.3% | [8] 11.1% | [9] 27.9% | [12] 12% | [13] 22.9%

O=C1/C(=C/c2ccc(Cl)cc2)SC(=Nc2ccc(Cl)cc2)N1Cc1nc2ccccc2[nH]1
inactive: [1] 66.9% | [2] 107% | [4] 97.6% | [5] 64.8% | [6] 81.6% | [7] 114% | [9] 78.1% | [10] 104% | [11] 76.3% | [12] 74.9% | [13] 59% | [16] 53.8% | [14] 62% | [15] 76.7%

OCC1OC(n2cnc3c(N/N=C\c4ccccn4)ncnc32)C(O)C1O (stereo not given)
inactive: [1] 23.2% | [2] 43.3% | [3] 21.6% | [6] 24.3% | [7] 14.5% | [9] 25.4% | [10] 44.3% | [11] 23.6% | [12] 23.9% | [13] 16.8% | [16] 11.9% | [14] 10.9% | [15] 26.7%
active: [5] -6.53%

CC(C)=CCc1ccc(O)c(=O)cc1C(C)C
active: [5] 1.88% | [8] 1.61% | [14] 7.5%
inactive: [1] 12.4% | [2] 52.4% | [3] 31.2% | [6] 43.4% | [7] 72.7% | [9] 20.4% | [11] 30.7% | [12] 34.1% | [13] 21.5% | [16] 17.3% | [15] 26.4%

CCOC(=O)CCC(NC(=O)c1ccc(N)cc1)C(=O)OCC (stereo not given)
inactive: [1] 105% | [2] 89.6% | [3] 95.7% | [4] 109% | [5] 105% | [6] 106% | [7] 113% | [8] 102% | [9] 101% | [10] 44.8% | [11] 117% | [12] 107% | [13] 103% | [16] 106% | [14] 105% | [15] 106%

COc1ccc2c(c1)[n+]([O-])c(C#N)c(NC(=O)c1ccco1)[n+]2[O-]
inactive: [1] 65.3% | [2] 111% | [3] 93.8% | [4] 91.2% | [5] 118% | [6] 113% | [8] 111% | [9] 91.5% | [11] 104% | [12] 108% | [13] 90.8% | [16] 99.9% | [15] 105%

O=[N+]([O-])c1ccc(N/N=C/c2cccc3ccccc23)nc1
inactive: [1] 104% | [2] 96.7% | [3] 90.4% | [4] 105% | [5] 89.8% | [6] 122% | [7] 108% | [8] 107% | [9] 75.4% | [10] 106% | [11] 118% | [12] 117% | [13] 75.6% | [16] 95.8% | [14] 101% | [15] 99.1%

CSc1cc(SC)ncn1
inactive: [1] 105% | [2] 105% | [3] 113% | [4] 104% | [5] 116% | [6] 124% | [7] 115% | [8] 118% | [9] 105% | [10] 104% | [11] 115% | [12] 103% | [16] 102% | [14] 111% | [15] 108%

CCCCC/C=C/C(=O)CCc1ccc(O)c(OC)c1
active: [13] 1.77%
inactive: [1] 88.6% | [2] 127% | [4] 86.7% | [6] 55.8% | [7] 104% | [9] 73.3% | [10] 66.9% | [11] 19.4% | [12] 68.4% | [16] 13.6% | [14] 21% | [15] 31.1%

O=C1c2ccc3c4c(ccc(c24)C(=O)N1CCNCc1ccccc1)C(=O)N(CCNCc1ccccc1)C3=O
active: [1] 2.34% | [3] -97.8% | [5] -75.7% | [6] -62.6% | [9] -27.2% | [10] -21.3% | [11] -75.6% | [12] 3.88% | [13] -45.4% | [16] -18% | [14] -92.2% | [15] -43.3%
inactive: [2] 132% | [4] 109%

COc1cccc(-c2cc(-c3cccc(NS(C)(=O)=O)c3)nc(N)c2C#N)c1O
inactive: [1] 42.4% | [2] 84.1% | [3] 52.8% | [4] 27.2% | [5] 91.2% | [7] 52.8% | [9] 52% | [10] 58.1% | [12] 37.4% | [13] 19.1% | [15] 23.1%
active: [6] -16% | [11] -20.8% | [14] -25.3%

COc1cc2c(cc1OCCCCCCN1CCN(CC(=O)Nc3ccc(Cl)cc3C(=O)c3ccccc3Cl)CC1)N=CC1CCCN1C2=O (stereo not given)
active: [1] -81.7% | [2] -74.4% | [3] -88.9% | [4] -90.2% | [5] -79% | [6] -91.9% | [7] -83.5% | [8] -60.8% | [9] -57.8% | [11] -81.2% | [12] -83.6% | [13] -7.24% | [16] -42.3% | [15] -75.9%

COc1ccc(NC(=O)CSc2nc3ccccc3c(=O)n2CCc2ccccc2)cc1
inactive: [1] 60.7% | [2] 101% | [3] 97% | [5] 82.3% | [6] 90.4% | [7] 51.2% | [8] 85.2% | [9] 93.3% | [10] 91.8% | [11] 90.5% | [12] 89.1% | [13] 89.9% | [16] 87.6% | [14] 106% | [15] 84.4%

COc1ccc(CN2CCC(N3CCCC3=O)c3cc(Cl)ccc32)cc1 (stereo not given)
inactive: [1] 104% | [2] 93.3% | [3] 95.3% | [4] 105% | [5] 104% | [6] 120% | [8] 90.2% | [9] 89.5% | [10] 67.6% | [11] 119% | [12] 102% | [16] 96.8% | [14] 105% | [15] 103%

CC1(O)CCC2CC3OC3(C)CCC3OC3(C)CCC1C2(C)C (stereo not given)
inactive: [1] 83% | [2] 109% | [3] 109% | [4] 104% | [5] 89.5% | [6] 69.4% | [7] 89.4% | [8] 109% | [9] 104% | [11] 107% | [12] 99.6% | [13] 103% | [16] 100% | [15] 111%

O=c1[nH]c2ccc(Cl)cc2c2ccccc12
active: [3] -3.77%
inactive: [1] 77.5% | [2] 84.2% | [4] 39.4% | [5] 29.5% | [6] 87% | [7] 75.1% | [9] 10.4% | [10] 100% | [11] 72.1% | [12] 102% | [13] 93.1% | [16] 38.4% | [14] 52.4% | [15] 65.2%

COc1cc(CNCCCCCCN2C(=O)c3cccc4cccc(c34)C2=O)ccc1O
inactive: [1] 69% | [2] 116% | [4] 69% | [6] 90.1% | [7] 106% | [9] 65.3% | [10] 83.2% | [11] 58.1% | [12] 57.9% | [13] 11.4% | [16] 31.4% | [15] 72.3%
active: [14] -21.3%

O=C(O)CN1C(=O)c2cccc3cccc(c23)C1=O
inactive: [1] 98.8% | [2] 105% | [3] 100% | [4] 94% | [5] 111% | [6] 118% | [7] 108% | [8] 102% | [9] 90.1% | [10] 104% | [11] 104% | [12] 106% | [13] 87.4% | [16] 102% | [14] 103% | [15] 107%

COc1ccc(OC)c(/C=C/c2nnc(Nc3ccc(Cl)cc3)o2)c1
active: [3] -16% | [7] 6.91% | [9] -4.56%
inactive: [1] 66.7% | [2] 103% | [4] 32.9% | [5] 80.6% | [10] 97.4% | [11] 69.8% | [12] 66.7% | [13] 74.5% | [16] 21.9% | [14] 55.4% | [15] 86.5%

c1ccc(CO[C@H]2CO[C@H]3[C@@H]2OC[C@H]3OCc2ccccc2)cc1
inactive: [1] 107% | [2] 99.6% | [3] 111% | [4] 96% | [5] 92.3% | [6] 111% | [7] 109% | [8] 106% | [9] 93.7% | [10] 104% | [11] 115% | [12] 107% | [13] 101% | [16] 105% | [14] 98% | [15] 103%

COc1cc2c(cc1OCCCN1CCN(c3ncnc4ccccc34)CC1)N=CC1CCCN1C2=O (stereo not given)
inactive: [2] 17.7% | [4] 19.8% | [8] 15.9% | [9] 25% | [16] 11.7%
active: [1] -54.7% | [3] 4.86% | [5] -28.9% | [6] -35.2% | [7] -57.6% | [11] -67.8% | [12] -24% | [15] -24.8%

ClCC#CCSc1ncnc2c1ncn2CC#CCCl
active: [6] -27.5% | [9] -23.1% | [11] 0.673% | [12] 2.37% | [16] -49% | [14] -24.9% | [15] 6.96%
inactive: [1] 24.4% | [2] 14.1% | [3] 34.3% | [4] 45.7% | [5] 30.7% | [7] 107% | [10] 27.5% | [13] 20.2%

O=C1CC[C@@H]2CCCC[C@@H]2C1
inactive: [1] 109% | [2] 101% | [4] 99.4% | [5] 105% | [6] 132% | [7] 110% | [8] 110% | [9] 93.5% | [10] 136% | [11] 103% | [12] 108% | [13] 97.2% | [16] 104% | [14] 112% | [15] 112%

CS(=O)(=O)Nc1cccc(-c2cc(-c3ccccc3Cl)c(C#N)c(N)n2)c1
active: [7] -1.53% | [11] -45.8% | [14] -3.16%
inactive: [1] 44% | [2] 56.3% | [3] 47.1% | [4] 22% | [5] 51.4% | [9] 36.9% | [10] 37.1% | [12] 24.5% | [13] 22.7% | [16] 21.8% | [15] 24.5%

O=C1C(=O)c2ccccc2C(O)=C1CCCc1ccc(C2CCCCCC2)cc1
active: [14] 8.94%
inactive: [1] 46.8% | [2] 82.6% | [3] 20.9% | [4] 48.8% | [5] 21% | [6] 51.5% | [7] 115% | [9] 29% | [10] 58.2% | [11] 33.9% | [12] 32.9% | [13] 25.5% | [16] 24.6% | [15] 37.8%

Cc1ccc(NC(=O)CSc2nc3ccccc3c(=O)n2CCc2ccccc2)c(C(=O)O)c1
inactive: [1] 100% | [2] 111% | [3] 103% | [4] 93.6% | [5] 94.1% | [6] 115% | [7] 106% | [8] 118% | [9] 96.2% | [11] 97.3% | [12] 109% | [13] 93.8% | [16] 92.7% | [14] 113% | [15] 110%

COc1ccc(-c2cc(-c3cccc(NS(C)(=O)=O)c3)nc(N)c2C#N)cc1
active: [6] -48.4% | [7] -14.3% | [11] -55.2% | [14] -25.7%
inactive: [1] 37.6% | [2] 53.8% | [3] 51.3% | [4] 20.3% | [5] 73.4% | [9] 57.5% | [10] 40.1% | [12] 27.4% | [13] 16.5% | [16] 17% | [15] 17.6%

Reference: PubChem BioAssay (NCI)
